Results: PubChem BioAssay (NCATS)
Several values for one entry are separate records, joined by “and”; a condition that tells them apart may be missing. Identical values can stand only once. Records with an inconclusive call do not appear. Activity calls are given as the source filed them. Unless noted, the call rests on the fitted dose curve; in most records, active means well fitted curve in the direction sought with a large enough effect; inconclusive means small, poorly fitted or top-dose-only effect, or another doubt; inactive means no such curve, though single readings can be large; an effect the other way counts as inactive or inconclusive.

What was measured:
[1] = target: Arylsulfatase A (Homo sapiens) (UniProt P15289); experiment: qHTS screen for enhancers of Arylsulfatase A (ASA1): LOPAC Validation Assay (AID 720538); further: potency means the concentration at half of the fitted maximal effect
Procedure, shortened: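 Enhancer assay in patient-derived MLD fibroblasts carrying ASA-I179S: 48 h compound exposure at 37 C, then 14 h room-temperature pNCS turnover (0.5 mM final) in lysis buffer. Read by fluorescence at 525/598 nm after NaOH stop.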

[2] = qHTS for compounds that reverse cellular toxicity of Amyloid beta (A-beta) peptide in yeast: LOPAC Validation Assay (AID 720559);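 further: plate controls were DMSO for no effect and equimolar ferric chloride plus clioquinol rescue for full effect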
Procedure, shortened: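 Rescue of A-beta toxicity was scored as yeast growth by 600 nm absorbance after 48 hr at 30 C with compound. Normalization used DMSO (negative) and equimolar ferric chloride plus clioquinol (positive).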

[3] = qHTS for Activators of Parkin Expression: LOPAC Validation Assay (NLuc Reporter) (AID 720572)
Procedure, shortened: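 Compound effects on Parkin promoter activity were measured as NanoLuc luminescence after 24 h at 37 C. The neuronal reporter line also carried FLuc, which was read first. LOPAC compounds were tested at 7 concentrations, with normalization to DMSO (0%) and positive control (100%).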

[4] = qHTS for Activators of Parkin Expression: LOPAC Validation Assay (FLuc Reporter) (AID 720573)
Procedure, shortened: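 FLuc signal from Parkin-promoter coincidence reporter neuronal cells, normalized to DMSO and positive control (100%). Cells (1,500/well) pre-incubated 24 h, then exposed to LOPAC compounds in 7-point dose response for 24 h at 37 C, 5% CO2.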

[5] = target: T1, Hexokinase-4 (Homo sapiens) + Glucokinase regulatory protein (Homo sapiens) (UniProt P35557+Q14397); experiment: qHTS assay for inhibitors of recombinant human GCK-GKRP interaction: Diaphorase-coupled assay (AID 743205)
Procedure, shortened: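 A kinetic fluorescence read (Ex 525/Em 590 nm, every minute for 30 minutes) tracked resorufin from a G6PDH-diaphorase coupled GCK reaction. It contained 10 nM GST-GCK, 10 nM FLAG-GKRP, 5 mM glucose, 0.4 mM ATP in Hepes pH 7.6. Normalized to with/without-enzyme DMSO controls.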

[6] = target: T1, Hexokinase-4 (Homo sapiens) + Glucokinase regulatory protein (Homo sapiens); experiment: qHTS assay for inhibitors of recombinant human GCK-GKRP interaction: ADP-Glo assay (AID 743206);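 further: plate controls were DMSO plus enzyme for no effect and no enzyme for full effect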
Procedure, shortened: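 Pin-transferred compounds meet a 15 nM GST-GCK/15 nM FLAG-GKRP/2 uM S6P mix (dispense concentrations). ATP is then added to 0.4 mM final with 5 mM glucose, and the reaction runs 60 min at room temperature. ADP is quantified luminescently.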

[7] = target: T1, Hexokinase-4 (Homo sapiens) + Glucokinase regulatory protein (Homo sapiens); experiment: qHTS assay for inhibitors of recombinant human GCK-GKRP interaction: HTRF assay (AID 743207);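 further: 0% = DMSO with GCK present and -100% = DMSO wells lacking GCK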
Procedure, shortened: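 After 60 min equilibration at room temperature with anti-FLAG XL665 and anti-GST antibodies, FRET ratio (665/615 nm, excitation 320 nm) was read. Proteins: GST-GCK and FLAG-GKRP, each 5 nM, plus 2 uM S6P, pH 7.1 buffer; GCK-free wells define minimum signal.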

[8] = qHTS Assay for Identifying Gametocytocidal Compounds (AID 743244); further: potency means the concentration at half of the fitted maximal effect;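 on max response: on the % scale 0 is the no-effect control and ±100 the full control effect; actives lower the fluorescent signal which means gametocytes are killed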; settings: P. falciparum 3D7 stage III-V gametocytes, alamarBlue, 72 h; max response: active compounds read low
Procedure, shortened: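 3D7 gametocytes, stages III–V, 20,000/well; cpd 72 h, 37 °C/5% CO2; + alamarBlue 24 h; fluor. Ex 525/Em 598.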

[9] = qHTS for small molecule inhibitors of Yes1 kinase: Counter Assay (AID 686950);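 further: no kinase present so only ADP-Glo detection of a fixed ADP amount is tested; luminescence from ADP-Glo reporting ADP in a fixed ATP and ADP mixture; series mostly up to about 77 µM; 0% = DMSO wells with ATP plus ADP and -100% = ATP-only wells without ADP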
Procedure, shortened: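 ADP-Glo luminescence read after a 60 min room-temperature incubation of compound with an ATP/ADP mix (0.08 mM/0.02 mM) and no kinase, following a 20 min compound preincubation. Signal scaled between ATP+ADP (max) and 0.1 mM ATP-only (min) wells; Tris pH 7.5, Mg2+, DTT.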

[10] = qHTS assay for small molecule agonists of the antioxidant response element (ARE) signaling pathway measured by Nrf2-dependant transcriptional activity - cell viability counter screen (AID 720653; active means well fitted curve in the direction sought with a large enough effect in the repeat runs; an effect the other way counts as inactive or inconclusive; further: on the % scale 0 is the no-effect control and ±100 the full control effect); settings: ARE-bla HepG2 viability, CellTiter-Glo ATP luminescence, 16 h; max response: active compounds read low
Procedure, shortened: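 Cytotoxicity counter screen: intracellular ATP quantified by CellTiter-Glo luminescence in the same ARE-bla HepG2 plates, after 16 h compound exposure and a 2 h beta-lactamase substrate step.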

[11] = qHTS assay for small molecule antagonists of the retinoid-related orphan receptor gamma (ROR-gamma) signaling pathway - cell viability counter screen (AID 720652; active means well fitted curve in the direction sought with a large enough effect in the repeat runs; an effect the other way counts as inactive or inconclusive;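 further: potency means the concentration at half of the fitted maximal effect; compound exposure lasted 16 hr before ATP read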)
Procedure, shortened: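 CHO RORE-LUC/TET-ROR line, 1,000 cells/well, 37 C 5% CO2 5 hr; cpd or DMSO + doxycycline induction, 16 hr. CellTiter-Glo, 30 min RT, luminescence = ATP content.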

T1 sequence (P35557 whole entry, looked up): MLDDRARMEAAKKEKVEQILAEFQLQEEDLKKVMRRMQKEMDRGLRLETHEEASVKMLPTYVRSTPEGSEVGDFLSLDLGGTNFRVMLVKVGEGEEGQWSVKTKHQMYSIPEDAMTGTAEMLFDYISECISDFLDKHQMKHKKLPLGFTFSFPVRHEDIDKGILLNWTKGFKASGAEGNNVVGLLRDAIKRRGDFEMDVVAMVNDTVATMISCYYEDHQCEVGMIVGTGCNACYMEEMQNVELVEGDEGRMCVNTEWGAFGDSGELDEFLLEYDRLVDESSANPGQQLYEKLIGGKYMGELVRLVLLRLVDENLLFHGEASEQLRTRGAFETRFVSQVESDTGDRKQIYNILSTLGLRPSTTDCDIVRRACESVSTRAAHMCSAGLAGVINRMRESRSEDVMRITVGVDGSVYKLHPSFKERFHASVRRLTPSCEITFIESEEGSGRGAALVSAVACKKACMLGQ
T1 sequence (Q14397 whole entry, looked up): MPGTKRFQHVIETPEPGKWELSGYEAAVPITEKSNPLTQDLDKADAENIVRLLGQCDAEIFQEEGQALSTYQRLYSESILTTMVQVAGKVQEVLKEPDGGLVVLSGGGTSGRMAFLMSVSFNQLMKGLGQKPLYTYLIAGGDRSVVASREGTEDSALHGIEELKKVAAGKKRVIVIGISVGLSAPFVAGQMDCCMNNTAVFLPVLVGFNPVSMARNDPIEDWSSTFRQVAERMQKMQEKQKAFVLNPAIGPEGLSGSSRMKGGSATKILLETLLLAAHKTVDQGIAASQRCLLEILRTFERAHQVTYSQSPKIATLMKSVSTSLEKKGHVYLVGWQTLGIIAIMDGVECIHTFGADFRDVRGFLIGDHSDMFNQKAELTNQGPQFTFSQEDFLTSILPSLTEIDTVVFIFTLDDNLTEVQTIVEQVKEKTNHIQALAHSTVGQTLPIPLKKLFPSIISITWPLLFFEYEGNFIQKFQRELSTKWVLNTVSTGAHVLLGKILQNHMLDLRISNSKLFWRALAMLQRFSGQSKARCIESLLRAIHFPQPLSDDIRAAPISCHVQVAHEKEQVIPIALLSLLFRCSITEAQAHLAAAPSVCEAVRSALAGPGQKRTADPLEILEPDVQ
Arylsulfatase A (Homo sapiens), sequence (P15289 whole entry, looked up): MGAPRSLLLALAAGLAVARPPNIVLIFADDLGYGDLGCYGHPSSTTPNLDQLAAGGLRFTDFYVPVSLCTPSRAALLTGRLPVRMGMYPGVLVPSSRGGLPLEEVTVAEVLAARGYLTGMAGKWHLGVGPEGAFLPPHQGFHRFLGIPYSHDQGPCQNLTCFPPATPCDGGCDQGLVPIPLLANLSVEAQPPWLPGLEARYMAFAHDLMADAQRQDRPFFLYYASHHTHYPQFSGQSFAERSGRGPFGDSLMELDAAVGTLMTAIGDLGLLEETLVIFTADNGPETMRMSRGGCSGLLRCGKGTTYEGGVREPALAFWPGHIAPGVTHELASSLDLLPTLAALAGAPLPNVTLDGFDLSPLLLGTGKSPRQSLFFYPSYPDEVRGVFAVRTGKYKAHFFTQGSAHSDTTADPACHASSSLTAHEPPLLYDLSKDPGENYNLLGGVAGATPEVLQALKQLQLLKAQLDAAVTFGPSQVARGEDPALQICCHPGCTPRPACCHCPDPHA

CN1C[C@H](CNC(=O)OCc2ccccc2)C[C@@H]2c3cccc4c3c(cn4C)C[C@H]21
inactive: Potency [1] | outcome [2] | outcome [3] | outcome [4] | outcome [5] | outcome [6] | outcome [7] | max response [8] -4.3%

CCCN1CCC[C@@H]2Cc3nc(N)ncc3C[C@H]21
inactive: Potency [1] | outcome [2] | outcome [3] | outcome [4] | outcome [5] | outcome [6] | outcome [7] | max response [8] 3.72% and 1.86%

CNC(=O)c1ccc(N2C(=S)N(c3ccc(C#N)c(C(F)(F)F)c3)C(=O)C23CCC3)cc1F
inactive: outcome [9] | max response [8] -1.03%

c1ccc(C2CC2)c(OCC2=NCCN2)c1
inactive: Potency [1] | outcome [2] | outcome [3] | outcome [4] | outcome [5] | outcome [6] | outcome [7] | max response [8] -3.84% and 23.7%

Cc1ccc2c(n1)Oc1ccc(C(C)C(=O)OCC(=O)N(C)C)cc1C2 (stereo not drawn)
inactive: max response [8] 42.6% and 2.17%

CC[C@@H](CO)NC(=O)[C@@H]1C=C2c3cccc4c3c(cn4C)C[C@H]2N(C)C1
inactive: Potency [1] | outcome [2] | outcome [3] | outcome [4] | outcome [6] | outcome [7] | max response [8] 1.36%

C[C@]12CC[C@H]3[C@@H](CCC4=CC(=O)CC[C@@H]43)[C@@H]1CC[C@@H]2OC(=O)CCc1ccccc1
inactive: max response [8] 0.188%

C=C1CC[C@@]2(O)[C@H]3Cc4ccc(O)c5c4[C@@]2(CCN3CC2CC2)[C@H]1O5
inactive: max response [8] 7.59%

O=C1CC[C@@]2(O)[C@H]3Cc4ccc(O)c5c4[C@@]2(CCN3CC2CC2)[C@H]1O5
inactive: max response [8] 19%

N#CC(C#N)=Cc1ccc(O)c(O)c1
inactive: Potency [1] | outcome [2] | outcome [5] | outcome [6] | outcome [7] | max response [8] 25.4%

CC(CCc1ccccc1)NC(C)C(O)c1ccc(O)cc1 (stereo not drawn)
inactive: Potency [1] | outcome [2] | outcome [3] | outcome [4] | outcome [5] | outcome [6] | outcome [7] | max response [8] 2.74% and 19.3%

Cc1cccc(C)c1NC1=NCCCS1
inactive: outcome [2] | outcome [3] | outcome [4] | outcome [5] | outcome [6] | outcome [7] | max response [8] 0.533% and 4.4%

CN(C)C(=O)C(CCN1CCC(O)(c2ccc(Cl)cc2)CC1)(c1ccccc1)c1ccccc1
active: Potency [8] 11.2 µM and 1.26 µM

CN(C)CCC=C1c2ccccc2CCc2ccccc21
inactive: max response [10] -15%
active: Potency [8] 1.26 µM

C#CCOC(C(=O)OCCN(C)C)(c1ccccc1)c1ccccc1
inactive: max response [8] -0.509%

N[C@@H](Cc1ccc(Oc2cc(I)c(O)c(I)c2)c(I)c1)C(=O)O
inactive: max response [8] -7.97%

CC(COc1ccccc1)N(CCCl)Cc1ccccc1 (stereo not drawn)
inactive: max response [10] -12.5% | max response [8] 3.46%
active: Potency [11] 42.2 µM

O=C(O)c1ccc2[nH]cc(CCCCN3CC=C(c4ccccc4)CC3)c2c1
inactive: max response [8] -6.11%

O=C1NCN(c2ccccc2)C12CCN(CC1COc3ccccc3O1)CC2 (stereo not drawn)
active: Potency [1] 3.01 µM
inactive: outcome [2] | outcome [3] | outcome [4] | outcome [5] | outcome [6] | outcome [7] | max response [8] -1.23% and 22.3%

CCC1(C2=NCCN2)Cc2ccccc2O1 (stereo not drawn)
inactive: Potency [1] | outcome [2] | outcome [3] | outcome [4] | outcome [5] | outcome [6] | outcome [7] | max response [8] -5.65% and 15.9%

CCCC1CCCCN1 (stereo not drawn)
inactive: max response [8] -2.88%

COc1ccc2c(c1OC)CN1CCc3cc4c(cc3C1C2)OCO4 (stereo not drawn)
inactive: max response [8] 4.63%

Cc1ncc(CNC(=O)N(CCCl)N=O)c(N)n1
inactive: outcome [2] | outcome [3] | outcome [4] | outcome [5] | outcome [6] | outcome [7] | max response [8] -1.52% and 11.3%

COc1ccc(C(CN(C)C)C2(O)CCCCC2)cc1 (stereo not drawn)
inactive: outcome [2] | outcome [3] | outcome [4] | outcome [5] | outcome [6] | outcome [7] | max response [8] 4.64% and 5.5%

CC(C)(C)NCC(O)c1cc(Cl)c(N)c(Cl)c1 (stereo not drawn)
inactive: max response [8] -5.19%

COc1ccc(Cc2nccc3cc(OC)c(OC)cc23)cc1OC
inactive: Potency [1] | outcome [5] | max response [8] 8.87% and -8.15%

CC(C)CC(N(C)C)C1(c2ccc(Cl)cc2)CCC1 (stereo not drawn)
inactive: max response [8] 6.63%

CC(=O)Nc1cc([As](=O)(O)O)ccc1O
inactive: max response [8] 0.387%

Fc1ccc(C(OCCN2CCN(CCCc3ccccc3)CC2)c2ccc(F)cc2)cc1
inactive: outcome [2] | outcome [3] | outcome [4] | outcome [5] | outcome [6] | outcome [7]

CC(=O)[C@H]1CC[C@H]2[C@@H]3CC[C@H]4C[C@](C)(O)CC[C@]4(C)[C@H]3CC[C@]12C
inactive: outcome [2] | outcome [3] | outcome [4] | outcome [5] | outcome [6] | outcome [7] | max response [8] -7.05% and 9.26%

FC(F)(F)c1cccc(C2=CCN(CCc3ccc4ccccc4c3)CC2)c1
inactive: max response [8] 11.8%

Cc1c(OCC(F)(F)F)ccnc1CS(=O)c1nc2ccccc2[nH]1 (stereo not drawn)
inactive: outcome [2] | max response [8] 1.82%

CC1NCCOC1c1ccccc1 (stereo not drawn)
inactive: max response [8] 1.41%

O=c1[nH]cc(F)c(=O)[nH]1
inactive: outcome [2]
